# Targets with a hit are over-represented here; the source holds about 7,900 in all. About 0.6% of all pairs of compound and target were hits.
# Compound: Cc1sc2c(c1C)C(c1ccc(Cl)cc1)=N[C@@H](CC(=O)OC(C)(C)C)c1nnc(C)n1-2
# Experiment: log2 fold change, soluble protein after heating vs DMSO (PISA); higher = thermal stabilisation; K562 cells, 10 uM, 30 min; active = over 0.2 and 3.5 SD of the protein, either way, in both replicates (recomputed)
# How it was run: (§1)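 For each measurement, 10 μM compound was applied for 30 min to K562 cells at 2×10^6 cells/mL. Aliquots were heated for 3 min across 48°C-58°C, pooled, and extracted in PBS with 0.5% NP-40 at 4°C; the supernatant after 21,000xg for 90 min was soluble protein. This was quantified by TMTpro 16plex LC-MS/MS with channel sums equalised, and thermal stability was reported relative to control samples from duplicates, on a log2 fold-change scale.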
# Chain of UniProt O75056 (O75056 whole entry, looked up): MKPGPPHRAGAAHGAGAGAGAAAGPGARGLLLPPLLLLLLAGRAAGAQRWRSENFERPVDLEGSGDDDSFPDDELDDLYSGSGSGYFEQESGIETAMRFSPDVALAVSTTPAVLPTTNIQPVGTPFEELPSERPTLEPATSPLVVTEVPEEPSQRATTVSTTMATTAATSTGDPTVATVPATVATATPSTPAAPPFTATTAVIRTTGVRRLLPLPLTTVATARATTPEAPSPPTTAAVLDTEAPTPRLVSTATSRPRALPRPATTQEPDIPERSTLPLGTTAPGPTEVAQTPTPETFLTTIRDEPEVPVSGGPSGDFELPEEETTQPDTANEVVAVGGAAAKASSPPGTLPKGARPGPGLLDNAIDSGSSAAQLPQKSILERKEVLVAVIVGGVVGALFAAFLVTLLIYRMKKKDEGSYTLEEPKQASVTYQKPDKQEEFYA
# Chain of UniProt Q8WXD2 (Q8WXD2 whole entry, looked up): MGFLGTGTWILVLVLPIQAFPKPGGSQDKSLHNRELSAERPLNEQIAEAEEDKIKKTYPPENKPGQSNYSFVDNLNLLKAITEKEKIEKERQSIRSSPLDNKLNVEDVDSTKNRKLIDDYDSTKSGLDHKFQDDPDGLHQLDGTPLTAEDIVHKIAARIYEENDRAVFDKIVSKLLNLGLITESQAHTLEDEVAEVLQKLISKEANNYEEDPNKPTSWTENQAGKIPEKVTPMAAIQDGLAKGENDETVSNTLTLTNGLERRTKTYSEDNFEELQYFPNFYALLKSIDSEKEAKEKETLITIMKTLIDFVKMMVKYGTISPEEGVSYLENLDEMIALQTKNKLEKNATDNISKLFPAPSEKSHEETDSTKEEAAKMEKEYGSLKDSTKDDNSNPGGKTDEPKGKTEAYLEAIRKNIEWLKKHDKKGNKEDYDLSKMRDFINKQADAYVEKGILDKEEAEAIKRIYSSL
# Chain of UniProt P51148 (P51148 whole entry, looked up): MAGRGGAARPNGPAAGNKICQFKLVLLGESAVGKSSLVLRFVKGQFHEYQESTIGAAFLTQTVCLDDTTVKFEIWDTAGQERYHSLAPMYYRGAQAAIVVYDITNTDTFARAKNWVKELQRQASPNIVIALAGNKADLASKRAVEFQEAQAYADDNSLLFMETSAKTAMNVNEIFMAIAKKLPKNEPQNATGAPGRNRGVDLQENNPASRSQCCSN
# Chain of UniProt O15127 (O15127 whole entry, looked up): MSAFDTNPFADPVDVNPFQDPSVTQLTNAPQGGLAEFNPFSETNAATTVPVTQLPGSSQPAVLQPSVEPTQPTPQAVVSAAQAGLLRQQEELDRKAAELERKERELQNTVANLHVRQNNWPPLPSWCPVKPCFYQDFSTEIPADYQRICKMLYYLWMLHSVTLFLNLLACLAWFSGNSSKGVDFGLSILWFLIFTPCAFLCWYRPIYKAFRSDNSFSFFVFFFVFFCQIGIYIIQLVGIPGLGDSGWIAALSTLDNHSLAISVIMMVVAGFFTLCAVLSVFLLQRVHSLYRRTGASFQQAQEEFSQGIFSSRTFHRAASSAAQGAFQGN
# Chain of UniProt Q9BXP2 (Q9BXP2 whole entry, looked up): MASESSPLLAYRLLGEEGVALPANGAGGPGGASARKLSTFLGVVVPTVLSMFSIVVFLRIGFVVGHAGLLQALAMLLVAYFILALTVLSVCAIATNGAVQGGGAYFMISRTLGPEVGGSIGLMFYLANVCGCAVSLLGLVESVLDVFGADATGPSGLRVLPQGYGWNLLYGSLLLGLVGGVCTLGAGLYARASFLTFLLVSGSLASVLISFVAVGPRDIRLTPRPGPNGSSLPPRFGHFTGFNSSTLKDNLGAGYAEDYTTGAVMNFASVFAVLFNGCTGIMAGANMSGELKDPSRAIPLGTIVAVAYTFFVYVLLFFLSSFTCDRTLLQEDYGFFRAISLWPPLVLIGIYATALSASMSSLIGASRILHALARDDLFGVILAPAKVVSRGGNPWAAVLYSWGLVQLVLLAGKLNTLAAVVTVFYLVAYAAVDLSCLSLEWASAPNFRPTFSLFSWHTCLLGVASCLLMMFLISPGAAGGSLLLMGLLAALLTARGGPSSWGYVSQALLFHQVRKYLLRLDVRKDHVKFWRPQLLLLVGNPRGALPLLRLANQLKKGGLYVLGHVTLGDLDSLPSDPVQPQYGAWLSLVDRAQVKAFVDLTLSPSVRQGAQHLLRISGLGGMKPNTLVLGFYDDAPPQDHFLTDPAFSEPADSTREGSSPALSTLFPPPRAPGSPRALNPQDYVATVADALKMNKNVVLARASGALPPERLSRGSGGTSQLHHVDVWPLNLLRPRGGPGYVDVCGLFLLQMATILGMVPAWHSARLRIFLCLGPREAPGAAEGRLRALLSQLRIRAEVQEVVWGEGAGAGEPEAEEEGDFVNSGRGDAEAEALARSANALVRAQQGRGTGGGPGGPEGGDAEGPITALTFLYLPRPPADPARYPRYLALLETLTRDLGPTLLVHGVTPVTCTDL
# Chain of UniProt P60602 (P60602 whole entry, looked up): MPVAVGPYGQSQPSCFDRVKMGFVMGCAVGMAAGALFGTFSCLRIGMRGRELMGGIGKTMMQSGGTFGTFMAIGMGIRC
# Chain of UniProt Q02383 (Q02383 whole entry, looked up): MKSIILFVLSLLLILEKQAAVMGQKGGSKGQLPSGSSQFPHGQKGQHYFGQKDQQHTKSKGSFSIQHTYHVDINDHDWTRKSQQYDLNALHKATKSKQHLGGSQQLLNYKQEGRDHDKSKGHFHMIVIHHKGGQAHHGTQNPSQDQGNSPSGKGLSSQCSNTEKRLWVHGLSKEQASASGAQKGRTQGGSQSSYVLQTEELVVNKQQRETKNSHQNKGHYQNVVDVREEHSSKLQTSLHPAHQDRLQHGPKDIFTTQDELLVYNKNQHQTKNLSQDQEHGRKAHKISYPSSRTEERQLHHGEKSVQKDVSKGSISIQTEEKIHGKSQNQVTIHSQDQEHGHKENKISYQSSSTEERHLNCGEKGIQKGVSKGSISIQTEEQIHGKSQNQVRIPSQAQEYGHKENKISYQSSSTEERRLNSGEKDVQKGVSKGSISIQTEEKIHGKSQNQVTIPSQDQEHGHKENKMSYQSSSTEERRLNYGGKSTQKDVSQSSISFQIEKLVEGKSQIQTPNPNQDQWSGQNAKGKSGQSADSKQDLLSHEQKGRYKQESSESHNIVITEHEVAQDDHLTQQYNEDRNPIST
# Chain of UniProt P78332 (P78332 whole entry, looked up): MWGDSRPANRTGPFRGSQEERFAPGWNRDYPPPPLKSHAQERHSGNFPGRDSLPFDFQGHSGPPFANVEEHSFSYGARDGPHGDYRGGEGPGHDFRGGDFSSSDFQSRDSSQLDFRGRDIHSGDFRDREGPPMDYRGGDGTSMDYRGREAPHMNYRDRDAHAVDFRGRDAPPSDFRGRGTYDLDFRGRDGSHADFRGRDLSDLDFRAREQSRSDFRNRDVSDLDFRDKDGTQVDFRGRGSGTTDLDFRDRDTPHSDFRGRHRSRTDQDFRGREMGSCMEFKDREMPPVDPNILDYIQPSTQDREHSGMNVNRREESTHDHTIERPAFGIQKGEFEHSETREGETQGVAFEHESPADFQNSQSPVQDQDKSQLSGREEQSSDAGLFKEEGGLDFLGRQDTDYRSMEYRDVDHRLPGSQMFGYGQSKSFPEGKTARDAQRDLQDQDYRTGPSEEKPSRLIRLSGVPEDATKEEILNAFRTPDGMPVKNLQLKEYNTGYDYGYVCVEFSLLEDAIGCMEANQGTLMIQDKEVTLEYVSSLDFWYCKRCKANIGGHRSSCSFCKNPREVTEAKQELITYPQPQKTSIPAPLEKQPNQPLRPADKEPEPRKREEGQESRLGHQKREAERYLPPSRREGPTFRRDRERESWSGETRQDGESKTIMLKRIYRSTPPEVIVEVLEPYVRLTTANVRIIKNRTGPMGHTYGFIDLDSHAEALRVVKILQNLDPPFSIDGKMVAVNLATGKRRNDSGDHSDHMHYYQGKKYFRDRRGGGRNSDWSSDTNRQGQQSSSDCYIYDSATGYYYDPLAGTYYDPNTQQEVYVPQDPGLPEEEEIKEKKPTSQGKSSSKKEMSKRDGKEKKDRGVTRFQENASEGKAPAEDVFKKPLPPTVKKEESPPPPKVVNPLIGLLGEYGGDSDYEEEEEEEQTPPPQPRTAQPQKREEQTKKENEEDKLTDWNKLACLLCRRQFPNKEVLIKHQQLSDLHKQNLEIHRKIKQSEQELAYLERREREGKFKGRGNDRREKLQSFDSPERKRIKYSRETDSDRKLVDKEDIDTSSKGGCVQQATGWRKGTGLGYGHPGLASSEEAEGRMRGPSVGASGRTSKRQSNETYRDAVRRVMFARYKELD
row,Target,log2 fold change
1,RBM12 (UniProt Q9NTZ6),-0.064 (inactive)
2,SCAMP2 (UniProt O15127),-0.105 (inactive)
3,RPS12 (UniProt P25398),0.011 (inactive)
4,SDC3 (UniProt O75056),-0.044 (inactive)
5,RAPGEF4 (UniProt Q8WZA2),-0.028 (inactive)
6,ROMO1 (UniProt P60602),0.172 (inactive)
7,RPS3 (UniProt E9PJN9),0.141 (inactive)
8,SDHAF4 (UniProt Q5VUM1),-0.025 (inactive)
9,SH2D1B (UniProt O14796),0.003 (inactive)
10,RSRC1 (UniProt Q96IZ7),-0.019 (inactive)
11,RUFY3 isoform 3 (UniProt Q7L099),0.016 (inactive)
12,SDCBP isoform 2 (UniProt O00560),0.169 (inactive)
13,SCG3 (UniProt Q8WXD2),0 (inactive)
14,RBM6 (UniProt P78332),0.012 (inactive)
15,RBMY1E (UniProt A6NEQ0),0.001 (inactive)
16,RPS3A (UniProt D6R9B6),0.248 (inactive)
17,RABGAP1L isoform 5 (UniProt Q5R372),0.113 (inactive)
18,RPS19 (UniProt M0R2L9),0.183 (inactive)

row,Target,log2 fold change
1,RAB5C isoform 2 (UniProt P51148),0.011 (inactive)
2,SIK3 (UniProt H0Y4E8),0.118 (inactive)
3,RPS4X (UniProt P62701),0.148 (inactive)
4,SLC12A9 (UniProt Q9BXP2),-0.035 (inactive)
5,RDH11 (UniProt Q8TC12),0.115 (inactive)
6,SESN2 (UniProt P58004),0.066 (inactive)
7,SEMG2 (UniProt Q02383),-0.047 (inactive)
8,S100A10 (UniProt P60903),-0.127 (inactive)
9,RBM48 isoform 2 (UniProt Q5RL73),-0.36 (inactive)
10,SAMD4B (UniProt Q5PRF9),0.039 (inactive)
11,RRP12 (UniProt Q5JTH9),0.001 (inactive)
12,SERINC1 (UniProt Q9NRX5),-0.08 (inactive)
13,RAB5IF isoform 5 (UniProt Q9BUV8),-0.08 (inactive)
14,RICTOR isoform 3 (UniProt Q6R327),0.043 (inactive)
15,SF3B5 (UniProt Q9BWJ5),0.007 (inactive)
16,RPS16 (UniProt P62249),0.043 (inactive)
17,SAFB2 (UniProt Q14151),0.045 (inactive)
18,RPRD1B (UniProt Q9NQG5),0.009 (inactive)

# Compound: c1ccc([C@@H]2C[C@H]2NC2CCNCC2)cc1
# Experiment: as above
# How it was run: as §1
row,Target,log2 fold change
1,RBM12 (UniProt Q9NTZ6),-0.006 (inactive)
2,SCAMP2 (UniProt O15127),-0.048 (inactive)
3,RPS12 (UniProt P25398),-0.019 (inactive)
4,SDC3 (UniProt O75056),0.052 (inactive)
5,SAP30 (UniProt O75446),-0.032 (inactive)
6,RAPGEF4 (UniProt Q8WZA2),-0.176 (inactive)
7,ROMO1 (UniProt P60602),0.082 (inactive)
8,SDHAF4 (UniProt Q5VUM1),0.073 (inactive)
9,SH2D1B (UniProt O14796),0.033 (inactive)
10,RSRC1 (UniProt Q96IZ7),-0.03 (inactive)
11,RUFY3 isoform 3 (UniProt Q7L099),0.029 (inactive)
12,SCG3 (UniProt Q8WXD2),0.051 (inactive)
13,RBM6 (UniProt P78332),0.076 (inactive)
14,RBMY1E (UniProt A6NEQ0),0.145 (inactive)
15,RABGAP1L isoform 5 (UniProt Q5R372),0.066 (inactive)
16,RAB5C isoform 2 (UniProt P51148),0.018 (inactive)
17,SIK3 (UniProt H0Y4E8),0.028 (inactive)
18,RPS4X (UniProt P62701),0.001 (inactive)
19,SLC12A9 (UniProt Q9BXP2),0.028 (inactive)
20,RDH11 (UniProt Q8TC12),-0.058 (inactive)
21,SESN2 (UniProt P58004),-0.028 (inactive)
22,SEMG2 (UniProt Q02383),-0.066 (inactive)
23,S100A10 (UniProt P60903),-0.01 (inactive)
24,RBM48 isoform 2 (UniProt Q5RL73),0.113 (inactive)
25,SAMD4B (UniProt Q5PRF9),0.058 (inactive)
26,RRP12 (UniProt Q5JTH9),0 (inactive)
27,RAB5IF isoform 5 (UniProt Q9BUV8),0.028 (inactive)
28,RPS16 (UniProt P62249),-0.003 (inactive)
29,SAFB2 (UniProt Q14151),0 (inactive)
30,RPRD1B (UniProt Q9NQG5),0.014 (inactive)
